Screening data (PubChem)
DT40 TDP1 no CPT: qHTS for Inhibitors of human tyrosyl-DNA phosphodiesterase 1 (TDP1): qHTS in cells in absence of CPT. DT40 Tdp1-/- hTDP1 cells, no CPT, ATP luminescence, 48 h. Potency, µM (titrated, usually from 46.2 µM), inactives show at the highest dose activity change, negative = growth inhibition, hits mostly inhibitors. hit rate 15% among 420,000; further: potency means the concentration at half of the fitted maximal effect; on the % scale 0 is the no-effect control and ±100 the full control effect; nearly all actives have a fitted effect of over 55% in size
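A cellular qHTS used chicken DT40 cells lacking endogenous Tdp1 but carrying stably transfected human TDP1. Compounds were applied without camptothecin, and cell growth kinetics were judged by ATP-dependent luminescence after ≥48 hr.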
SW480 rereplic: DNA re-replication induction in SW480 cells | Potency, µM (series often up to 46.1 µM), inactives show at the top dose re-replication activation, hits mostly activators | SW480 DNA re-replication, Hoechst DNA content imaging, 48 h | hit rate 1.8% among 340,000; further: potency means the concentration at half of the fitted maximal effect; % of control where 0% means no effect; nearly all actives have a fitted effect of over 55% in size
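DNA re-replication was detected as more nuclei of elevated Hoechst intensity after 48 hr exposure to compound (23 nL pinned per well of 250 cells).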
DT40 TDP1 CPT: growth inhibition of DT40 Tdp1-/-;hTDP1 cells with camptothecin (screen for TDP1 inhibitors); chicken DT40 Tdp1-/-;hTDP1 cells + 20 nM CPT, ATP luminescence, 48 h; Potency, µM (doses to about 46.2 µM), without a hit: top-dose activity change, negative = growth inhibition, most hits filed as inhibitors; hit rate 12% among 420,000; further: potency means the concentration at half of the fitted maximal effect; on the % scale 0 is the no-effect control and ±100 the full control effect; nearly all actives have a fitted effect of over 55% in size
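Cell growth measured by CellTiter-Glo luminescence after a minimum 48 h, 37 C compound exposure with 20 nM CPT in Tdp1-knockout DT40 cells stably expressing hTDP1, seeded 400/well; qHTS titration format.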
IL1B secr inh: blocks inflammasome-driven IL-1 beta release. activity change, % at 57.5 µM. THP-1 LPS/ATP IL-1B secretion, AlphaLISA, 16 h; hits give low values. hit rate 4.7% among 360,000; in the data active means activity change below about -50%; inconclusive means mostly about -30% to -49%; further: on the % scale 0 is the no-effect control and ±100 the full control effect
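Secreted IL-1B measured by AlphaLISA bead assay after 16 h compound exposure of THP-1 cells; compounds (final up to 57.5 uM) added 1 h before LPS (250 ng/mL) and ATP (1.25 mM) stimulation; lower signal means less secretion.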
BCR signal inh: inhibitors of chronic active B-cell receptor signaling; ABC-DLBCL IkBa-CBG/CBR reporter, luminescence ratio, 4 h; Potency, µM (series often up to 46.1 µM), for inactives: top-dose activity change, negative = inhibition, usual class: inhibitors; hit rate 0.05% among 340,000; active means well fitted inhibition curve with a large enough effect in the signal ratio, with a control signal flat, not every such curve was filed as active; inconclusive means small, poorly fitted or top-dose-only effect, or effect the other way, or a change in a side signal; the % refers to the signal ratio;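 further: potency means the concentration at half of the fitted maximal effect; plate controls were basal doxycycline-induced cells for no effect and cells given 10 µM MG132 for full effect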
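Cell line TMD8 (human ABC DLBCL), stably expressing tet-inducible CBG68-IkBa fusion and CBR; IMDM/0.5% FBS; cpd up to 46 uM; dox induction, 4 h, 37C/5% CO2; dual luminescence; green/red ratio; MG132 control.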
MCF10A rerep: inducers of DNA re-replication in MCF 10A breast cells | MCF 10A DNA re-replication, Hoechst nuclear intensity, 48 h | Potency, µM (series often up to 46.1 µM), inactives show top-dose activity, positive = re-replication, usual class: activators | hit rate 2.9% among 350,000; further: potency means the concentration at half of the fitted maximal effect; % of control where 0% means no effect; nearly all actives have a fitted effect of over 50% in size
Starred values were filed as active, the others as inactive. Most compounds without a hit are left out; they make up all but 19% or so of the library. Unless noted, the call rests on the fitted dose curve; in most records, active means well fitted curve in the direction sought with a large enough effect; inconclusive means small, poorly fitted or top-dose-only effect, or another doubt; inactive means no such curve, though single readings can be large; an effect the other way counts as inactive or inconclusive.

For CC(C)Cn1c(CN2CCN(c3cccc(Cl)c3)CC2)nc2c1c(=O)[nH]c(=O)n2C the results were DT40 TDP1 no CPT 21µM* and DT40 TDP1 CPT 18µM*.
For Cc1cc(C)cc(NC(=O)Cn2c(C(F)(F)F)nc3ccccc32)c1 the results were DT40 TDP1 no CPT -22% and DT40 TDP1 CPT -24%.
For CCCCNC(=O)[C@@H]1CC=C[C@@H]2CCN(Cc3ccc(Cl)c(Cl)c3)C(=O)[C@@H]21 the results were DT40 TDP1 no CPT 8.9µM*, SW480 rereplic 1%, DT40 TDP1 CPT 11µM*, IL1B secr inh -7 and MCF10A rerep -2%.
`CCNc1ncc2nc(-c3cn(C)c4ccccc34)c(=O)n(-c3ccccc3)c2n1` gave DT40 TDP1 no CPT -5% and DT40 TDP1 CPT 5%.
Screening CC1CCCN(Cc2c(O)ccc3c(=O)c(-c4ccccc4Cl)c(C(F)(F)F)oc23)C1 (configuration not stated) returned DT40 TDP1 no CPT 0% and DT40 TDP1 CPT 1%.
Screening COc1cc(NC(=O)Cc2c(C(=O)O)c(C)cn2C)cc(OC)c1 returned DT40 TDP1 no CPT -11%, DT40 TDP1 CPT 8% and BCR signal inh -4%.
Screening O=C(Cc1ccccc1)Nc1sc2c(c1C(=O)Nc1cccc(Cl)c1)CCCCC2 returned DT40 TDP1 no CPT -18% and DT40 TDP1 CPT -22%.
`CCOc1ccc(S(=O)(=O)Nc2cccc(C(=O)NCC(c3ccccc3)N(C)C)c2)cc1` (configuration not stated) gave DT40 TDP1 no CPT 18µM*, SW480 rereplic 2%, DT40 TDP1 CPT 23µM*, IL1B secr inh -17, BCR signal inh 5% and MCF10A rerep 18%.
For Nc1c(C(=O)c2ccccc2O)cnn1-c1ccc(S(=O)(=O)N2CCOCC2)cc1[N+](=O)[O-] the results were BCR signal inh -3%.
Screening COc1cc(-c2nnc(SCC(=O)N3c4ccccc4Sc4ccccc43)o2)cc(OC)c1OC returned DT40 TDP1 no CPT 8.2µM*, SW480 rereplic 1%, DT40 TDP1 CPT inconclusive, IL1B secr inh -3, BCR signal inh 8% and MCF10A rerep inconclusive.
C/C(=N/Nc1ccnc2cc(Cl)ccc12)c1ccc(O)cc1 was read as DT40 TDP1 no CPT inconclusive, SW480 rereplic -3%, DT40 TDP1 CPT inconclusive, IL1B secr inh -54*, BCR signal inh 17% and MCF10A rerep inconclusive.
`C[C@@H]1CN([C@H](C)CO)C(=O)c2cc(C#Cc3ccccc3F)cnc2O[C@@H]1CN(C)S(=O)(=O)c1ccccc1F` gave DT40 TDP1 no CPT -1%, DT40 TDP1 CPT -2% and IL1B secr inh 14.
For CCOC(=O)COc1cc(-n2c(=S)[nH]c3cc(OC)c(OC)cc3c2=O)c(Cl)cc1Cl the results were DT40 TDP1 no CPT inconclusive, SW480 rereplic -5%, DT40 TDP1 CPT -29%, IL1B secr inh 0, BCR signal inh inconclusive and MCF10A rerep 23µM*.
S=C(N/N=C/c1ccco1)NC1CC2CCC1C2 (configuration not stated) was read as DT40 TDP1 no CPT inconclusive, SW480 rereplic -3%, DT40 TDP1 CPT inconclusive, IL1B secr inh 5, BCR signal inh inconclusive and MCF10A rerep -9%.
`Cc1noc(C)c1C(=O)N1CCC2(CCN(Cc3nccs3)CC2)CC1` gave DT40 TDP1 no CPT -9% and DT40 TDP1 CPT 2%.
Screening CN1CCN(c2ncnc3c2ncn3[C@H]2CN(Cc3ccc(-c4ccccc4)cc3)C[C@@H](CO)O2)CC1 returned DT40 TDP1 no CPT inconclusive, DT40 TDP1 CPT inconclusive and IL1B secr inh -4.
For COc1cccc(CNc2nnnn2C)c1OC the results were DT40 TDP1 no CPT -1%, SW480 rereplic -3%, DT40 TDP1 CPT -16%, IL1B secr inh 10, BCR signal inh 1% and MCF10A rerep -5%.
`O=C(Nc1ccccc1)Nc1ccc2ocnc2c1` gave DT40 TDP1 no CPT -8%, SW480 rereplic -10%, DT40 TDP1 CPT 10%, IL1B secr inh -16, BCR signal inh inconclusive and MCF10A rerep -1%.
For O=C1C(NS(=O)(=O)c2ccc(Br)cc2)=C(N2CCCCC2)C(=O)c2ccccc21 the results were DT40 TDP1 no CPT 18µM*, SW480 rereplic -2%, DT40 TDP1 CPT inconclusive, IL1B secr inh -21, BCR signal inh 6% and MCF10A rerep 1%.
For COc1ccccc1/C=C/c1nc(S(=O)(=O)c2ccccc2)c(N(C)C)o1 the results were DT40 TDP1 no CPT inconclusive, SW480 rereplic inconclusive, DT40 TDP1 CPT inconclusive, IL1B secr inh -62*, BCR signal inh 1% and MCF10A rerep 21µM*.
For Cc1ccccc1NC(=O)CSC(N)=O the results were DT40 TDP1 no CPT inconclusive, SW480 rereplic -3%, DT40 TDP1 CPT -26%, IL1B secr inh -18, BCR signal inh inconclusive and MCF10A rerep 15%.
O=C(C=Cc1ccccn1)c1ccccc1 was read as DT40 TDP1 no CPT 2.9µM*, SW480 rereplic inconclusive, DT40 TDP1 CPT 3.3µM*, IL1B secr inh -98* and MCF10A rerep 3.3µM*.
`c1coc(-c2nc(-c3ccco3)c(-c3ccco3)nc2-c2ccco2)c1` gave DT40 TDP1 no CPT inconclusive, SW480 rereplic inconclusive, DT40 TDP1 CPT inconclusive, IL1B secr inh 14, BCR signal inh 1% and MCF10A rerep inconclusive.
